Results filed as inconclusive are left out. A call without a number means that no potency is given here. Activity calls are given as the source filed them. Unless noted, calls come from the whole dose curve.

The nature of the first test: p53 small molecule agonists, cell-based qHTS assay with human liver microsomes: qHTS cell viability counter screen (AID 1963579). Note: nearly all actives have a fitted effect of over 45% in size. The conditions noted are these: p53RE-bla HCT-116 viability, ATP luminescence, 16 h, HLM; series mostly up to 66 µM. The procedure, abridged: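 Seed p53RE-bla cells at 4,000 per well; incubate 5 h at 37 C; add compound, human liver microsomes and NADPH; incubate 16 h at 37 C; add CellTiter-Glo; after 30 min at room temperature, read luminescence.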
Turning to `CC(=O)[O][Al]`, the Potency entry is “inactive”.
For `c1ccc2c(c1)ccc1c3ccccc3ccc21`, the Potency result was “inactive”.
Same read-out and setting: for `O=C1CCc2ccc(OCCCCN3CCN(c4cccc(Cl)c4Cl)CC3)cc2N1` the value was “inactive”; for `CCc1ccc2c(c1)C(=O)c1ccccc1C2=O`, “inactive”.
Turning to `CC(C)(C)c1cc(CO)cc(C(C)(C)C)c1O`, the Potency entry is “inactive”.
Same read-out and setting: with `CCCCOC(=O)CO` the entry was “inactive”; with `CCCCCCOC(=O)c1ccccc1`, “inactive”.
As for `CC(C)c1ccccc1`, the Potency result was “inactive”.
Consider `CCN(Cc1cccc(S(=O)(=O)O)c1)c1ccc(C(=C2C=CC(=[N+](CC)Cc3cccc(S(=O)(=O)[O-])c3)C=C2)c2ccccc2)cc1`, for which the Potency result was “inactive”.
Still for that read-out and setting: with `On1ccccc1=S` the entry was “inactive”; with `N#CCCCC(C#N)CCC#N` (stereo not drawn), “inactive”.
The same measure, in the same setting: for `O=C(c1ccccc1)C1CCCCC1` the value was “inactive”.

A short description of a further test: p53 small molecule agonists, cell-based qHTS assay with rat liver microsomes: qHTS cell viability counter screen (AID 1963580). Note: nearly all actives have a fitted effect of over 45% in size. Note: potency is the fitted concentration of half-maximal effect. Particulars: p53RE-bla HCT-116 + rat microsomes, ATP viability, 16 h; series mostly up to 66 µM. The essentials: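 Intracellular ATP, by CellTiter-Glo luminescence, defines viability. HCT-116 p53RE-bla cells, 4,000 per well, were compound-treated in the presence of rat liver microsomes and NADPH for 16 h at 37 C.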
(Quantitative high-throughput screening tests each substance at several concentrations.)
`CN(CCCN1c2ccccc2CCc2ccccc21)CC(=O)c1ccc(Cl)cc1`: the Potency result is “inactive”.
On the same count and under the same terms, for `CC(C)(C)c1ccc(C(=O)O)cc1` the value was “inactive”; for `CN(C)CCCN1c2ccccc2Sc2ccc(Cl)cc21`, “inactive”.
The same measure, in the same setting: with `CCCCN1C(=O)[C@@H]([C@H](O)C2CCCCC2)NC(=O)C12CCN(Cc1ccc(Oc3ccc(C(=O)O)cc3)cc1)CC2` the entry was “inactive”; with `O=C(O)Cc1ccc(Cl)cc1Cl`, “inactive”.
Take `CCN(CC)CCOC(=O)C(c1ccccc1)C1CCCCC1` (stereo not drawn): the Potency result was “inactive”.
Same read-out and setting: for `CC(=O)OCC(C)OC(C)=O` (stereo not drawn) the value was “inactive”.
As to `CCOC(=O)CC(=O)C(=O)OCC`, the Potency entry is “inactive”.
The same measure, in the same setting: for `CC(C)C(O)(c1ccc(OC(F)(F)F)cc1)c1cncnc1` (stereo not drawn) the value was “inactive”; for `CC/C=C1/OC(=O)c2ccccc21`, “inactive”.
`Cc1ccc([N+](=O)[O-])c(N)c1`: the Potency entry was “inactive”.
Consider `O=C1CCc2ccc(OCCCCN3CCN(c4cccc(Cl)c4Cl)CC3)cc2N1`, for which the Potency result is “inactive”.
`CCCCCCOC(=O)c1ccccc1`: the Potency result was “inactive”.
In the case of `On1ccccc1=S`, the Potency is 0.718 µM (active).

The nature of the next test: p53 small molecule agonists, cell-based qHTS assay: qHTS cell viability counter screen (AID 1963581). Note: nearly all actives have a fitted effect of over 45% in size. Note: potency is the fitted concentration of half-maximal effect. The conditions noted are these: p53RE-bla HCT-116 viability, ATP luminescence, 16 h; series mostly up to 66 µM. The procedure, abridged:
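In the same plates used for the p53 bla reporter, HCT-116 cells given compounds for 16 h at 37 C received CellTiter-Glo; luminescence was recorded 30 min later at room temperature.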
Consider `Oc1ccc(C2(c3ccc(O)cc3)CC3CC2C2CCCC32)cc1` (stereo not drawn), for which the Potency is 34.9 µM (active).
Take `CC(CO)(CO)CO`: the Potency entry is “inactive”.
With `CC(C)(C)c1ccc(C(=O)O)cc1`, the Potency entry was “inactive”.
On the same count and under the same terms, with `C/C=C1\[C@H]2C=C(C)C[C@]1(N)c1ccc(=O)[nH]c1C2` the entry was “inactive”.
For the compound `CCN1/C(=C/C=C/c2sc3ccccc3[n+]2CC)Sc2ccccc21`, the activity change, negative = cytotoxicity is 1.06% [at 13.5 µM] (inactive).
`CCCC(=O)OC`: the Potency result is “inactive”.
Same read-out and setting: for `C/C=C/C=C/CO` the value was “inactive”.
Still for that read-out and setting: for `OCCOCC#CCOCCO` the value was “inactive”; for `Cc1ccc(O)c2ncccc12`, “inactive”; for `O=C(O)Cc1ccc(Cl)cc1Cl`, “inactive”.
With `CC(=O)OC(C)OC(C)=O`, the Potency entry was “inactive”.
As to `CC1=CC(=C(c2ccc(N)cc2)c2ccc(N)cc2)C=CC1=N`, the activity change, negative = cytotoxicity is -0.979% [at 5.99 µM] (inactive).
For `CC(=O)OCC(C)OC(C)=O` (stereo not drawn), the Potency entry was “inactive”.
Same read-out and setting: with `O=[N+]([O-])c1cccc(C(F)(F)F)c1` the entry was “inactive”; with `O=C(/C=C/c1ccccc1)OCCc1ccccc1`, “inactive”; with `CCOC(=O)CC(=O)C(=O)OCC`, “inactive”.
Same read-out and setting: for `CC(C)C(O)(c1ccc(OC(F)(F)F)cc1)c1cncnc1` (stereo not drawn) the value was “inactive”; for `O=Cc1ccc(O)c(O)c1O`, “inactive”.
Take `C=CCCCCCCC=C`: the Potency entry was “inactive”.
Same read-out and setting: for `CC/C=C1/OC(=O)c2ccccc21` the value was “inactive”; for `Cc1cccc(Nc2ccccc2)c1`, “inactive”; for `Cc1ccc([N+](=O)[O-])c(N)c1`, “inactive”.
For `CC(=O)[O][Al]`, the Potency entry is “inactive”.
Turning to `c1ccc2c(c1)ccc1c3ccccc3ccc21`, the Potency entry was “inactive”.
The same measure, in the same setting: for `CCc1ccc2c(c1)C(=O)c1ccccc1C2=O` the value was “inactive”; for `CCCCOC(=O)CO`, “inactive”.
Consider `CC(C)c1ccccc1`, for which the Potency result was “inactive”.
For `CCN(Cc1cccc(S(=O)(=O)O)c1)c1ccc(C(=C2C=CC(=[N+](CC)Cc3cccc(S(=O)(=O)[O-])c3)C=C2)c2ccccc2)cc1`, the Potency entry is “inactive”.
On the same count and under the same terms, for `O=C(c1ccccc1)C1CCCCC1` the value was “inactive”.

Another test in a line: p53 small molecule agonists, cell-based qHTS assay (AID 1963582; active = well fitted activation curve with a large enough effect in the signal ratio in the repeat runs, not every such curve was filed as active; the % refers to the signal ratio; note: potency is the fitted concentration of half-maximal effect). Particulars: HCT-116 p53RE-bla reporter, beta-lactamase FRET ratio, 16 h; series mostly up to 66 µM. The essentials: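 Compounds are pin-transferred in DMSO onto p53RE-bla cells and incubated 16 h at 37 C. The B/G FRET beta-lactamase substrate is then applied for 2 h at RT and fluorescence recorded.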
In the case of `CC(C)(C)c1ccc(C(=O)O)cc1`, the Potency entry was “inactive”.
`C/C=C1\[C@H]2C=C(C)C[C@]1(N)c1ccc(=O)[nH]c1C2`: the Potency result is “inactive”.
On the same count and under the same terms, for `CCCC(=O)OC` the value was “inactive”; for `OCCOCC#CCOCCO`, “inactive”.
With `Cc1ccc(O)c2ncccc12`, the Potency result is “inactive”.
`O=C(O)Cc1ccc(Cl)cc1Cl`: the Potency entry is “inactive”.
In the case of `CC(=O)OC(C)OC(C)=O`, the Potency result was “inactive”.
As for `CC1=CC(=C(c2ccc(N)cc2)c2ccc(N)cc2)C=CC1=N`, the activation was -2.87% [at 5.99 µM] (inactive).
As to `CC(=O)OCC(C)OC(C)=O` (stereo not drawn), the Potency result is “inactive”.
Take `O=[N+]([O-])c1cccc(C(F)(F)F)c1`: the Potency result was “inactive”.
On the same count and under the same terms, for `O=C(/C=C/c1ccccc1)OCCc1ccccc1` the value was “inactive”.
Same read-out and setting: with `CCOC(=O)CC(=O)C(=O)OCC` the entry was “inactive”; with `O=C(O)Cc1cc(I)c(Oc2ccc(O)c(I)c2)c(I)c1`, 11.5 µM (active); with `CC(C)C(O)(c1ccc(OC(F)(F)F)cc1)c1cncnc1` (stereo not drawn), “inactive”.
With `O=Cc1ccc(O)c(O)c1O`, the Potency entry is “inactive”.
Take `C=CCCCCCCC=C`: the Potency entry was “inactive”.
Take `CC/C=C1/OC(=O)c2ccccc21`: the Potency result was “inactive”.
The same measure, in the same setting: with `Cc1cccc(Nc2ccccc2)c1` the entry was “inactive”; with `Cc1ccc([N+](=O)[O-])c(N)c1`, “inactive”.
Still for that read-out and setting: with `CC(=O)[O][Al]` the entry was “inactive”; with `c1ccc2c(c1)ccc1c3ccccc3ccc21`, “inactive”; with `CCc1ccc2c(c1)C(=O)c1ccccc1C2=O`, “inactive”.
Take `CC(C)(C)c1cc(CO)cc(C(C)(C)C)c1O`: the Potency entry is “inactive”.
Still for that read-out and setting: with `CCCCOC(=O)CO` the entry was “inactive”; with `CC(C)c1ccccc1`, “inactive”; with `CCN(Cc1cccc(S(=O)(=O)O)c1)c1ccc(C(=C2C=CC(=[N+](CC)Cc3cccc(S(=O)(=O)[O-])c3)C=C2)c2ccccc2)cc1`, “inactive”.
Still for that read-out and setting: with `N#CCCCC(C#N)CCC#N` (stereo not drawn) the entry was “inactive”; with `O=C(c1ccccc1)C1CCCCC1`, “inactive”.

The values above are taken from PubChem BioAssay (Tox21).
